The supplement of paper PMC12669032
Unmarked numbers belong to inactive results.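 Rule for the calls: active = AUC reduced over 20% with Padj below 0.05 in at least 2 of 3 replicates; inactive = otherwise.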

What was measured:
Assay in all cases: growth AUC relative to DMSO control (median of replicates) (fraction); higher = more growth (less inhibition), active = hit call of the paper
Conditions in all cases: 20 µM; 24 h
Coprococcus comes = tested on: Coprococcus comes
Summary of the method: (§1)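 OD600 was recorded every hour for 24 h in anaerobic monocultures of gut bacteria kept at 37 °C in mGAM, seeded at OD600 0.05 and given 20 µM compound in 1% DMSO. The area under each growth curve was scaled to the plate median of solvent-only wells, or to row and column medians for the industrial chemical plate. Before this step, the minimum OD was set to 0. Reported values are medians of three biological replicates run on separate days.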

Escherichia coli ED1a = tested on: Escherichia coli ED1a
Summary of the method: as §1

Escherichia coli IAI1 = tested on: Escherichia coli IAI1
Summary of the method: as §1

Eubacterium rectale = tested on: Eubacterium rectale
Summary of the method: as §1

[1] = tested on: Fusobacterium nucleatum subsp. animalis
Summary of the method: as §1

Lactobacillus gasseri = tested on: Lactobacillus gasseri
Summary of the method: as §1

Lactobacillus paracasei = tested on: Lactobacillus paracasei
Summary of the method: as §1

Odoribacter splanchnicus = tested on: Odoribacter splanchnicus
Summary of the method: as §1

[2] = tested on: Parabacteroides distasonis
Summary of the method: as §1

Parabacteroides merdae = tested on: Parabacteroides merdae
Summary of the method: as §1

Roseburia intestinalis = tested on: Roseburia intestinalis
Summary of the method: as §1

Streptococcus salivarius = tested on: Streptococcus salivarius
Summary of the method: as §1

Structure (SMILES)	growth AUC (Coprococcus comes)	growth AUC (Escherichia coli ED1a)	growth AUC (Escherichia coli IAI1)	growth AUC (Eubacterium rectale)	growth AUC [1]	growth AUC (Lactobacillus gasseri)	growth AUC (Lactobacillus paracasei)	growth AUC (Odoribacter splanchnicus)	growth AUC [2]	growth AUC (Parabacteroides merdae)	growth AUC (Roseburia intestinalis)	growth AUC (Streptococcus salivarius)
CC(=O)O.NC(N)=NCCCCCCCCNCCCCCCCCN=C(N)N	0.64 (active)	1	0.928	0.0294 (active)	0.871	0.874	0.961	0.0478 (active)	0.132 (active)	0.0209 (active)	0.039 (active)	0.474 (active)
CN(C)C(=O)Nc1cccc(OC(=O)NC(C)(C)C)c1	0.974	0.995	0.972	1.19	1.07	0.934	0.934	0.551 (active)	1.01	0.959	1.05	0.975
CCOP(=O)(NC(C)C)Oc1ccc(S(C)(=O)=O)c(C)c1 (stereo not given)	1.06	1.03	1.02	1.03	1.03	0.993	1.03	1.05	1.06	1.04	1.09	0.999
COP(=O)(OC)Oc1ccc(S(C)(=O)=O)c(C)c1	0.989	1	0.983	0.795	0.998	1.07	0.971	1.02	1.02	0.995	1.02	1.01
Cc1ccc(N=CN(C)C=Nc2ccc(C)cc2C)c(C)c1	1.04	1.01	1.01	1.06	1.09	0.967	1.06	1.02	0.988	1.01	0.983	0.967
COP(=S)(OC)Oc1cc(Cl)c(I)cc1Cl	1.01	1.02	0.985	1.01	1.08	0.872	1	0.962	0.707 (active)	0.964	0.974	0.936
COP(=S)(OC)SCn1nnc2ccccc2c1=O	0.997	0.957	0.968	1.07	0.916	0.929	0.968	0.902	0.787	0.944	1.09	0.969
O=[N+]([O-])NC1=NCOCN1Cc1cnc(Cl)s1	0.971	0.992	0.997	1.1	1.15	0.809	0.988	1.04	1.01	0.965	0.941	0.85
CC1COC(Cn2cncn2)(c2ccc(Oc3ccc(Cl)cc3)cc2Cl)O1 (stereo not given)	0.72 (active)	0.979	1	0.723 (active)	0.983	0.952	0.986	0.904	0.801	0.871	0.823	0.962
Cc1cc(C(F)(C(F)(F)F)C(F)(F)F)ccc1NC(=O)c1cccc(I)c1C(=O)NC(C)(C)CS(C)(=O)=O	1.21	1.1	1.14	1.09	1.13	3.03	1.48	0.994	0.795	0.99	1.67	0.919
Nc1cc(Cl)ccc1Cl	1	1	1.01	0.989	1.07	1.04	0.958	1	1.02	1.04	1.09	1
N#Cc1nn(-c2c(Cl)cc(C(F)(F)F)cc2Cl)c(N)c1SC(F)(F)F	0.857	1.02	0.985	0.687 (active)	0.96	0.729 (active)	1.04	0.571 (active)	0.751 (active)	0.868	0.558 (active)	0.75 (active)
CCOP(=S)(OCC)Oc1cc(C)nc(N(CC)CC)n1	1.03	0.996	0.994	0.969	1.01	1.02	1.02	1.08	0.845	0.963	0.941	1
CN1COCN(Cc2cnc(Cl)s2)/C1=N/[N+](=O)[O-]	0.965	0.987	0.97	0.953	0.958	1.04	0.913	0.999	0.991	0.994	0.952	1.02
c1ccc2c(c1)cc1ccc3cccc4ccc2c1c34	1	1.02	1	0.971	0.951	1.04	0.967	0.932	0.994	0.974	1.13	1.06
CCOP(=S)(OCC)Oc1cnccn1	0.984	0.988	0.963	0.813	1.01	0.993	1.01	1.04	1	1.01	0.976	1
CC(Oc1cc(Cl)c(Cl)cc1Cl)C(=O)O (stereo not given)	0.987	0.978	0.953	0.964	0.889	1.04	1	1.02	0.955	0.986	0.935	0.976
O=C(NC(=O)c1c(F)cccc1F)Nc1ccc(OC(F)(F)C(F)OC(F)(F)F)c(Cl)c1 (stereo not given)	1	1.05	1	0.99	0.986	1.49	0.958	0.983	1.02	0.997	1.06	1.01
BrCCBr	1.03	1.03	1.01	1.06	1.01	1.03	1	1.06	1.04	0.99	1.06	1.01
CCS(=O)(=O)Oc1ccc2c(c1)C(C)(C)CO2	1.08	1.02	1.02	0.83	0.966	1.06	1	1.07	1.03	0.963	1.04	1.03
CC(Oc1ccc(Oc2nc3ccc(Cl)cc3o2)cc1)C(=O)O (racemic)	1.05	1.02	0.997	1.03	1.12	1.04	1.07	0.923	1.04	0.97	1.12	0.999
CCOP(=S)(OCC)Oc1ccc(S(C)=O)cc1 (stereo not given)	1	1	1.01	0.878	0.998	1.07	1	0.977	1	1	1.02	1.03
CCS(=O)c1c(C#N)nn(-c2c(Cl)cc(C(F)(F)F)cc2Cl)c1N (stereo not given)	0.99	0.988	0.995	1.02	1.04	0.909	1.02	0.971	0.949	0.965	1.01	1.06
CCOP(=S)(OCC)SCS(=O)C(C)(C)C (stereo not given)	1.05	1.04	1.01	1.01	1.07	0.959	0.754	1.04	1.01	1.01	1.04	1.04
ClC1=C(Cl)C2(Cl)[C@H]3[C@@H]4O[C@@H]4[C@H](Cl)[C@H]3C1(Cl)C2(Cl)Cl (single isomer, unassigned; isomer b)	0.931	0.995	0.983	0.979	0.923	0.95	0.501	1.07	1.03	0.969	0.894	0.961
